In all, about 5,500 compounds went through this assay and about 2,000 (36%) were called active. Inconclusive results (about 18%) are left out. This is one part of the list. Unmarked numbers belong to inactive results. No stated cut-off is given here; in the data, active means normalized growth mostly below about 0.91 (no sharp cut-off); inconclusive means no clear call, values can overlap the other calls; inactive means mostly above about 0.92.
Experiment: chemical genetic growth profiling, strain panel (AID 1159580);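 further: tested at 20 µM; growth read once vehicle control cultures reached saturation at 30 °C; 1 = growth at the plate median or of vehicle wells; lower values mean less growth of the strain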
Details: S. cerevisiae deletion strains, growth OD

CC1(C)C(C(Cl)Cl)C2(Cl)C(Cl)C(Cl)C1(Cl)C2(Cl)Cl (centres undefined)
normalized growth (locus YAL013W, strain DEP1, active compounds read low): 0.984 | normalized growth (locus YAL021C, strain ccr4, active compounds read low): 1.07 | normalized growth (locus YAL026C, strain drs2, active compounds read low): 0.996 | normalized growth (locus YAL030W, strain snc1, active compounds read low): 0.984 | normalized growth (locus YBL061C, strain skt5, active compounds read low): 0.983 | normalized growth (locus YBR009C, strain hhf1, active compounds read low): 0.976 | normalized growth (locus YBR021W, strain FUR4, active compounds read low): 0.996 | normalized growth (locus YBR023C, strain chs3, active compounds read low): 0.978 | normalized growth (locus YBR171W, strain sec66, active compounds read low): 0.978 | normalized growth (locus YBR229C, strain ROT2, active compounds read low): 0.987 | normalized growth (locus YBR231C, strain swc5, active compounds read low): 0.979 | normalized growth (locus YBR279W, strain paf1, active compounds read low): 0.992 | normalized growth (locus YCL011C, strain gbp2, active compounds read low): 0.993 | normalized growth (locus YCL016C, strain dcc1, active compounds read low): 0.979 | normalized growth (locus YCL029C, strain bik1, active compounds read low): 0.972 | normalized growth (locus YCL061C, strain MRC1, active compounds read low): 0.981 | normalized growth (locus YCL069W, strain vba3, active compounds read low): 0.993 | normalized growth (locus YCR088W, strain abp1, active compounds read low): 0.989 | normalized growth (locus YDL005C, strain med2, active compounds read low): 0.981 | normalized growth (locus YDL035C, strain GPR1, active compounds read low): 0.972 | normalized growth (locus YDL040C, strain nat1, active compounds read low): 0.984 | normalized growth (locus YDL074C, strain BRE1, active compounds read low): 1.02 | normalized growth (locus YDL101C, strain DUN1, active compounds read low): 0.991 | normalized growth (locus YDL134C, strain PPH21, active compounds read low): 0.986 | normalized growth (locus YDL185W, strain tfp1, active compounds read low): 0.989 | normalized growth (locus YDL192W, strain arf1, active compounds read low): 0.978 | normalized growth (locus YDR001C, strain nth1, active compounds read low): 0.992 | normalized growth (locus YDR069C, strain doa4, active compounds read low): 0.967 | normalized growth (locus YDR101C, strain arx1, active compounds read low): 0.99 | normalized growth (locus YDR137W, strain rgp1, active compounds read low): 0.839 (active) | normalized growth (locus YDR150W, strain NUM1, active compounds read low): 0.999 | normalized growth (locus YDR159W, strain sac3, active compounds read low): 0.892 | normalized growth (locus YDR162C, strain NBP2, active compounds read low): 0.988 | normalized growth (locus YDR195W, strain ref2): 0.997 | normalized growth (locus YDR297W, strain sur2, active compounds read low): 0.977 | normalized growth (locus YDR318W, strain mcm21, active compounds read low): 0.971 | normalized growth (locus YDR334W, strain swr1, active compounds read low): 0.997 | normalized growth (locus YDR335W, strain msn5, active compounds read low): 0.993 | normalized growth (locus YDR388W, active compounds read low): 0.959 | normalized growth (locus YDR392W, strain spt3, active compounds read low): 0.836 | normalized growth (locus YDR502C, strain sam2, active compounds read low): 0.974 | normalized growth (locus YEL003W, strain gim4, active compounds read low): 0.984 | normalized growth (locus YEL037C, strain rad23, active compounds read low): 0.995 | normalized growth (locus YEL061C, strain CIN8 (second series), active compounds read low): 0.995 | normalized growth (locus YEL061C, strain CIN8, active compounds read low): 0.994 | normalized growth (locus YER015W, strain faa2, active compounds read low): 0.979 | normalized growth (locus YER016W, strain bim1, active compounds read low): 0.984 | normalized growth (locus YER110C, active compounds read low): 0.981 | normalized growth (locus YER111C, strain swi4, active compounds read low): 1 | normalized growth (locus YER155C, strain BEM2 (second series), active compounds read low): 0.965 | normalized growth (locus YER155C, strain BEM2, active compounds read low): 0.983 | normalized growth (locus YER167W, strain BCK2, active compounds read low): 0.968 | normalized growth (locus YFR010W, strain ubp6, active compounds read low): 1 | normalized growth (locus YGL078C, strain dbp3, active compounds read low): 0.975 | normalized growth (locus YGL086W, strain mad1, active compounds read low): 0.981 | normalized growth (locus YGL167C, strain pmr1, active compounds read low): 0.973 | normalized growth (locus YGL173C, strain kem1, active compounds read low): 0.972 | normalized growth (locus YGL227W, strain vid30, active compounds read low): 0.99 | normalized growth (locus YGL240W, strain doc1, active compounds read low): 0.963 | normalized growth (locus YGL248W, strain PDE1, active compounds read low): 0.991 | normalized growth (locus YGL253W, strain hxk2, active compounds read low): 0.989 | normalized growth (locus YGR078C, strain PAC10, active compounds read low): 0.989 | normalized growth (locus YGR135W, strain pre9, active compounds read low): 0.971 | normalized growth (locus YGR229C, strain SMI1, active compounds read low): 0.962 | normalized growth (locus YGR252W, strain gcn5, active compounds read low): 0.962 | normalized growth (locus YHR013C, strain ard1, active compounds read low): 0.798 (active) | normalized growth (locus YHR027C, strain rpn1, active compounds read low): 0.977 | normalized growth (locus YHR030C, strain SLT2, active compounds read low): 0.965 | normalized growth (locus YHR079C, strain IRE1 (second series), active compounds read low): 0.965 | normalized growth (locus YHR094C, strain hxt1, active compounds read low): 0.974 | normalized growth (locus YHR129C, strain ARP1, active compounds read low): 0.996 | normalized growth (locus YHR142W, strain chs7, active compounds read low): 0.992 | normalized growth (locus YHR200W, strain rpn10, active compounds read low): 0.977 | normalized growth (locus YIL066C, strain RNR3, active compounds read low): 0.955 | normalized growth (locus YIL073C, strain SPO22, active compounds read low): 0.883 | normalized growth (locus YIL125W, strain kgd1, active compounds read low): 0.979 | normalized growth (locus YIR030C, strain dcg1, active compounds read low): 0.972 | normalized growth (locus YJL092W, strain hpr5, active compounds read low): 0.986 | normalized growth (locus YJL095W, strain BCK1 (second series), active compounds read low): 0.983 | normalized growth (locus YJL095W, strain BCK1, active compounds read low): 0.991 | normalized growth (locus YJL115W, strain asf1, active compounds read low): 0.99 | normalized growth (locus YJL129C, strain trk1, active compounds read low): 0.841 (active) | normalized growth (locus YJL134W, strain LCB3, active compounds read low): 0.986 | normalized growth (locus YJL154C, strain vps35, active compounds read low): 0.993 | normalized growth (locus YJL164C, strain tpk1, active compounds read low): 0.975 | normalized growth (locus YJL166W, strain qcr8, active compounds read low): 0.904 | normalized growth (locus YJL168C, strain set2, active compounds read low): 0.978 | normalized growth (locus YJL187C, strain SWE1 (second series), active compounds read low): 0.983 | normalized growth (locus YJL187C, strain SWE1, active compounds read low): 0.988

From PubChem BioAssay AID1159580 (chemical genetic matrix, 2015)
